From PubChem BioAssay (Tox21) come the findings set out here.

Inconclusive results are not listed. A call without a number means that no potency is given here. Unmarked numbers belong to inactive results. Calls of active or inactive are those of the source. The call rests on the fitted dose curve.
Potency means the concentration at half of the fitted maximal effect.

Chain of Acetylcholinesterase (Homo sapiens) (P22303 whole entry, looked up): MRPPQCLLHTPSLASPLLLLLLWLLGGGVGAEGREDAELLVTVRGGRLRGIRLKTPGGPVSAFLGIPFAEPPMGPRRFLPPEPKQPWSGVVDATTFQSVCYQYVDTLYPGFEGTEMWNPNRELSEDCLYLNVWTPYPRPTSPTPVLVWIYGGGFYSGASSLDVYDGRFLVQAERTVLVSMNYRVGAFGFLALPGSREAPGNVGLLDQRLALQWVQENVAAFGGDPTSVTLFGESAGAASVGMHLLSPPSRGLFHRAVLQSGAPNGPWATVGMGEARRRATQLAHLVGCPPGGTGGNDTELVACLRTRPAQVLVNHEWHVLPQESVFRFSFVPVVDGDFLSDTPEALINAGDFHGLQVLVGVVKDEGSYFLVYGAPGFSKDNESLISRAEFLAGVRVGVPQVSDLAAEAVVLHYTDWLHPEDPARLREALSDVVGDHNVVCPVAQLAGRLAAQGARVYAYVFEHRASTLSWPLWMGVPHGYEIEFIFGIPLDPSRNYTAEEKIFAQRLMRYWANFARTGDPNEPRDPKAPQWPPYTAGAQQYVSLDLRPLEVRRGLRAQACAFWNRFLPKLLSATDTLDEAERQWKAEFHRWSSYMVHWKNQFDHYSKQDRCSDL

The target in the experiment is Acetylcholinesterase (Homo sapiens) (UniProt P22303). As to the kind of experiment: Acetylcholinesterase (AChE) small molecule antagonists: colormetric cell-based qHTS assay (AID 1347395). Further: nearly all actives have a fitted effect of over 30% in size. As to conditions: SH-SY5Y cells AChE activity, colorimetric (Ellman); series mostly up to 115 µM. The source says:
National Center for Advancing Translational Sciences [NCATS]
Division of Preclinical Innovation [DPI]
U.S. Environmental Protection Agency [EPA]
National Institutes of Environmental Health Sciences [NIEHS]
National Toxicology Program [NTP]
U.S. Food and Drug Administration [FDA]
Acetylcholinesterase (AChE) is the primary cholinesterase in the body that hydrolyzes a key neurotransmitter, acetylcholine. Inhibition of AChE activity can lead to neurotoxicity. The known inhibitors include organophosphorous pesticides (OP), chemical warfare agents, drugs, and various phytochemicals.
A homogenous cell-based assay using the Amplite Colormetric acetylcholinesterase assay kit (AAT Bioquest, Sunnyvale, CA) was used to evaluate the chemicals in the Tox21 10K library that inhibit AChE activity. The assay uses 5, 5-dithiobis-(2-nitrobenzoic acid) (DTNB) to quantify the thiocholine produced from the hydrolysis of acetylthiocholine by AChE from the SH-SY5Y cells.
Tox21 Assay Protocol Summary:
For the cell-based AChE assay, 2,000 SH-SY5Y cells in 4 uL/well were dispensed into black, clear-bottom 1536-well plates using a Multidrop Combi dispenser (Thermo Scientific, MA). The assay plates were incubated overnight at 37 C to allow cells to attach to the wells, followed by the transfer of 23 nL of compound or DMSO (vehicle control) by a Pintool Station (Wako Automation, CA). The plates were incubated for 30 min at 37 C and 5% CO2, followed by the addition of 4 uL of detection cocktail solution (DTNB, acetylthiocholine) into each well using a Flying Reagent Dispenser (Beckman Coulter, CA) and then 90 min incubation at 37 C.
In general terms: In qHTS, concentration-response curves come from the screen itself.
In the case of `CN(C)CCc1c[nH]c2cccc(O)c12`, the Potency was 19.8 µM (active). The same measure, in the same setting: the entry for `CC(c1ccc(O)cc1)c1ccc(O)cc1` is “inactive”. Same read-out and setting: the value for `C=COCCCl` was “inactive”.

For the molecule `CC(C)OS(C)(=O)=O`, the Potency result was “inactive”. As to `NC(=O)CCl`, the Potency entry was “inactive”. On to `O=c1[nH]c2ccccc2n1C1CCN(CCCC(c2ccc(F)cc2)c2ccc(F)cc2)CC1`, for which the Potency entry is “inactive”. As to `CC(Cl)CN(C)C` (stereo not given), the Potency result is “inactive”. For the molecule `[Cl][Sn]([c]1ccccc1)([c]1ccccc1)[c]1ccccc1`, the activity, negative = inhibition was 1.75% [at 23.6 µM]. As to `Clc1ccc(COC(Cn2ccnc2)c2ccc(Cl)cc2Cl)cc1` (stereo not given), the Potency entry is “inactive”.

Turning to `CCSC(C)CC1CC(=O)C(/C(CC)=N/OC/C=C/Cl)=C(O)C1` (stereo not given), the Potency was 30.9 µM (active).

As to `O=C1c2ccccc2C(=O)C1C(=O)C(c1ccccc1)c1ccc(Cl)cc1` (stereo not given), the Potency entry is “inactive”. On the same count and under the same terms, the value for `O=[N+]([O-])c1ccc(Oc2ccc(C(F)(F)F)cc2[N+](=O)[O-])cc1` was “inactive”; that for `CCOP(=O)(NC(C)C)Oc1ccc(SC)c(C)c1` (stereo not given) was 58.6 µM (active); that for `CCC[CH2][Sn]([CH2]CCC)([CH2]CCC)[O]C(=O)c1ccccc1` was “inactive”. On the same count and under the same terms, the entry for `Nc1ccc(Cc2ccc(N)c(Cl)c2)cc1Cl` is “inactive”; for `N#CC(Cl)Cl` it is “inactive”. `CCCN(CC)CC1COC2(CCC(C(C)(C)C)CC2)O1` (stereo not given): the Potency result was “inactive”.

As to `C1CCC2CCCCC2C1` (stereo not given), the Potency entry was “inactive”. As for `COc1cc(C=O)cc2c1[C@H](COC(N)=O)[C@]1(OC(C)=O)ON2C[C@H]2[C@@H]1N2C(C)=O`, the Potency entry was “inactive”. Same read-out and setting: the value for `Fc1cccc(Cl)c1CCl` was “inactive”; that for `C=CC(=O)N(C)C` was “inactive”. Take `Clc1ccc(C(Cl)(Cl)Cl)c(Cl)c1`: the Potency entry is “inactive”. On to `CCCCCCCCCCCCCC[P+](CCCCCC)(CCCCCC)CCCCCC` (tested in a mixture with another compound), for which the Potency result is “inactive”.

As to `N#C/C=C/C#N`, the Potency entry was “inactive”. Still for that read-out and setting: the entry for `BrCC(Br)c1ccccc1` (stereo not given) is “inactive”; for `CC(C)[C@H](C(=O)OC(C#N)c1cccc(Oc2ccccc2)c1)c1ccc(OC(F)F)cc1` (stereo not given in full) it is “inactive”.

Turning to `CN(C)c1ccc(N=Nc2ccccc2)cc1`, the Potency entry was “inactive”.

Regarding `COc1ccc(OC)c(CC(C)N)c1` (stereo not given), the Potency entry was “inactive”. For `ClC1=C(Cl)C2(Cl)C3C(Cl)C(Cl)CC3C1(Cl)C2(Cl)Cl` (stereo not given), the Potency result was “inactive”.

`CC(C)[C@H](C(=O)O[C@H](C#N)c1cccc(Oc2ccccc2)c1)c1ccc(Cl)cc1`: the Potency entry was “inactive”. The same measure, in the same setting: the entry for `COCC(=O)N(c1c(C)cccc1C)[C@H](C)C(=O)OC` is “inactive”; for `CC(C)OC(=S)S` it is “inactive”; for `O=C1NCN(c2ccccc2)C12CCN(CC1COc3ccccc3O1)CC2` (stereo not given) it is “inactive”.

As for `Oc1ccc(C(=C(Cl)Cl)c2ccc(O)cc2)cc1`, the Potency entry is “inactive”.

As for `C[C@]12CC[C@@H]3c4ccc(OC(=O)N(CCCl)CCCl)cc4CC[C@H]3[C@@H]1CC[C@@H]2O`, the Potency result was “inactive”. The same measure, in the same setting: the value for `O=[N+]([O-])c1cc(Cl)ccc1Cl` was “inactive”. The same measure, in the same setting: the value for `Cc1cc(C(C)(C)c2cc(C)c(O)c(C)c2)cc(C)c1O` was “inactive”; that for `ClCc1ccc(Cl)cc1Cl` was “inactive”; that for `O=C(Cl)c1ccc(Cl)cc1` was “inactive”. Still for that read-out and setting: the entry for `CC1CCC(C(C)C)C(OC(=O)c2ccccc2N)C1` (stereo not given) is “inactive”.
